Several values for one entry are separate records, joined by “and”; a condition that tells them apart may be missing. Equal entries are not always repeated. Activity calls are given as the source filed them. Unless noted, the rule behind the calls is not given here.
Assays:
[1] = system: Wnt5a (protein binding on small-molecule microarray); assay: small molecules binding Wnt5a protein – biophysical, small-molecule microarray, 635/667 nm fluorescence, primary screen (AID 1142); conditions: 635 nm fluorescence, higher = more signal;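 note: fluorescence read at 667 nm with signal to noise per printed feature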
[2] = ATP-based viability of Huh7 replicon cells – cell-based, CellTiter-Glo luminescence, basal, 48 h, cytotoxicity control for HCV replication inhibitor project, primary screen (AID 1143); conditions: higher = more signal, called active from +8 up or from −8 down;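 note: Huh7 hepatoma cells carrying a hepatitis C replication reporter with no stimulus; test concentration not given here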
[3] = Pseudomonas biofilm growth suppression – PAO1 strain, BacTiter-Glo luminescence, LB-PBS, primary screen (AID 1144); conditions: P. aeruginosa PAO1 biofilm, 12 h, higher = more signal
[4] = basal CRE-LacZ reporter activity in PC12 – cell-based, unstimulated, primary screen (AID 1145); conditions: no forskolin, luminescence, 4.5 h, higher = more signal, called active from +8 up or from −8 down
[5] = forskolin-driven CRE-LacZ activity in PC12 – cell-based, CRE-LacZ reporter, forskolin-stimulated, primary screen (AID 1146); conditions: luminescence, 4.5 h, higher = more signal, called active from +8 up or from −8 down;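 note: PC12 cells with 6xCRE LacZ reporter stimulated by forskolin 10 µM; beta-galactosidase reporter signal reflecting CREB driven transcription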
[6] = target: Streptavidin (Streptomyces avidinii) (UniProt P22629); assay: compounds binding control protein streptavidin – biophysical, small-molecule microarray, 635/667 nm fluorescence, artefact control for SMM compound annotation, primary screen (AID 1147); conditions: higher = more signal;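 note: signal reflects streptavidin binding to arrayed compounds as a control protein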
Sequence of Streptavidin (Streptomyces avidinii) (P22629 whole entry, looked up): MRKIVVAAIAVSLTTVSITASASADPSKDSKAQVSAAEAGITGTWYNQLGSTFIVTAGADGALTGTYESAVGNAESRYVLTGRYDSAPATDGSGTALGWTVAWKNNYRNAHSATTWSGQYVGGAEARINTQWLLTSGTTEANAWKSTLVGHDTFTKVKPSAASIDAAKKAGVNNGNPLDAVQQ

[7] = probe aInhba binding on compound microarray – biochemical, small-molecule microarray, 635/667 nm fluorescence, primary screen (AID 1148); conditions: higher = more signal;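 note: score merges 667nm spot fluorescence with signal-to-noise for antibody binding to printed compounds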
Torsin-1A (Homo sapiens) [8] = target: Torsin-1A (Homo sapiens) (UniProt O14656); assay: TOR1A wild-type binding on microarray – cell lysate, small-molecule microarray, lysate, 635/667 nm, primary screen (AID 1149); conditions: COS7 hTOR1A-WT lysate, 635 nm fluorescence, higher = more signal
Sequence of Torsin-1A (Homo sapiens) (O14656 whole entry, looked up): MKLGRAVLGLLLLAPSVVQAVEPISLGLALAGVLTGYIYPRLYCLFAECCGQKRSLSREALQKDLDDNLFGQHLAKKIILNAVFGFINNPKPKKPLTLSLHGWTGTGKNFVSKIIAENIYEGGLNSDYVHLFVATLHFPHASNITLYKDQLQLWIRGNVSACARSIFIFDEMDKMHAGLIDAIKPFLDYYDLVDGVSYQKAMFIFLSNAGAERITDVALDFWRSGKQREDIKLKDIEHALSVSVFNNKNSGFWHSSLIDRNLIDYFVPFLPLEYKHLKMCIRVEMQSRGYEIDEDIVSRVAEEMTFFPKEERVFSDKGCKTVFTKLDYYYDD

Torsin-1A (Homo sapiens) [9] = target: Torsin-1A (Homo sapiens) (UniProt O14656); assay: torsin A mutant lysate binding on microarrays – cell lysate, small-molecule microarray, COS7 lysate, 635/667 nm fluorescence, primary screen (AID 1150); conditions: COS7 hTOR1A mutant lysate, 635 nm fluorescence, higher = more signal;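 note: score pools 667 nm emission and signal to noise measuring lysate protein binding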
[10] = system: Sonic hedgehog protein (Shh); assay: Sonic hedgehog microarray binding compounds – biochemical, small-molecule microarray, 635/667 nm fluorescence, primary screen (AID 1151); conditions: 635 nm fluorescence, higher = more signal;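 note: Shh protein binding to compounds spotted on small-molecule microarray slides; score combines spot fluorescence intensity with signal-to-noise across triplicate slides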
[11] = optical density shifts of acrAB sulA E. coli – strain DRC41, OD650, 48 h, E. coli filamentation inducer project, primary screen (AID 1152); conditions: higher = more signal, called active from +8 up or from −8 down;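 note: E. coli MC1000 strain DRC41 lacking acrAB efflux pump and sulA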
[12] = probe aLefty1 binding on compound microarray – biochemical, small-molecule microarray, 635/667 nm fluorescence, primary screen (AID 1153); conditions: higher = more signal;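 note: score merges spot fluorescence with signal-to-noise ratio from the scanned slide images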
[13] = plasmodial surface anion channel blockers, osmotic lysis – cell-based, P. falciparum Indochina, OD700, 1 h, primary screen (AID 1154); conditions: P. falciparum Indochina infected RBC osmotic lysis, higher = more signal, called active from +8 up or from −8 down
[14] = plasmodial surface anion channel blockers, osmotic lysis – cell-based, P. falciparum Indochina, OD700, 2 h, primary screen (AID 1155);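 note: lysis reports solute entry through the parasite surface anion channel PSAC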; conditions: P. falciparum Indochina infected erythrocytes, higher = more signal, called active from +8 up or from −8 down
[15] = changes in parasitized red cell lysis, either direction – P. falciparum Indochina, OD700, 3 h, PSAC antagonist project, primary screen (AID 1156); conditions: P. falciparum-infected erythrocytes, osmotic lysis, higher = more signal, called active from +8 up or from −8 down
[16] = plasmodial surface anion channel blockers, osmotic lysis – cell-based, P. falciparum Indochina, OD700, 18 h, primary screen (AID 1157); conditions: P. falciparum Indochina infected erythrocytes, osmotic lysis OD700, 18 h; higher = more signal, called active from +8 up or from −8 down
[17] = S6 kinase pathway phospho-S6 level changes – cell-based, A549, cytoblot, luminescence, serum-stimulated, primary screen (AID 1158); conditions: 5 h, higher = more signal;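 note: serum-stimulated A549 lung adenocarcinoma cells; signal is phosphorylated S6 detected by cytoblot immunostaining with HRP secondary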
[18] = target: NADPH oxidase 2 (Homo sapiens) (UniProt P04839); assay: compounds shifting NOX2 Amplex Red fluorescence – cell-based, HEK293-NOX2, PMA-stimulated, NOX inhibitor project, primary screen (AID 1159); conditions: 45 min, higher = more signal, called active from +8 up or from −8 down; note: test concentration not given here
Sequence of NADPH oxidase 2 (Homo sapiens) (P04839 whole entry, looked up): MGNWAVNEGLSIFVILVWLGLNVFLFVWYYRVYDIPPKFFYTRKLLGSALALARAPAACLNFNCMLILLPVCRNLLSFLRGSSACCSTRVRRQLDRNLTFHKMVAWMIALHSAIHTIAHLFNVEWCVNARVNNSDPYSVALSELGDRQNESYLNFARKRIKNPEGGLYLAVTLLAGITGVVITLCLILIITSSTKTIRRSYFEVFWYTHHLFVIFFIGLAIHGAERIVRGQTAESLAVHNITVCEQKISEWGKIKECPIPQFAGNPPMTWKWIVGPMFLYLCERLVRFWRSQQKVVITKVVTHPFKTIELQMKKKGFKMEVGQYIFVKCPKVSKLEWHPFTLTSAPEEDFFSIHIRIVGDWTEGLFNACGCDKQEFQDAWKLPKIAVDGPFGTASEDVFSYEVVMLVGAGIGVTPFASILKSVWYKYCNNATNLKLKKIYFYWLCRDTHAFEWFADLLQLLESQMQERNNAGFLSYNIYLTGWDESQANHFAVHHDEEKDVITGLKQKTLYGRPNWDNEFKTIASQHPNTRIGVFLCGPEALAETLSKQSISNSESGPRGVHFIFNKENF

[19] = target: NADPH oxidase 4 (Homo sapiens) (UniProt Q9NPH5); assay: compounds shifting NOX4 Amplex Red fluorescence – cell-based, HEK293-NOX4, tetracycline-induced, NOX inhibitor project, primary screen (AID 1160); conditions: HEK293-NOX4, Amplex Red H2O2 fluorescence, 45 min; higher = more signal, called active from +8 up or from −8 down
Sequence of NADPH oxidase 4 (Homo sapiens) (Q9NPH5 whole entry, looked up): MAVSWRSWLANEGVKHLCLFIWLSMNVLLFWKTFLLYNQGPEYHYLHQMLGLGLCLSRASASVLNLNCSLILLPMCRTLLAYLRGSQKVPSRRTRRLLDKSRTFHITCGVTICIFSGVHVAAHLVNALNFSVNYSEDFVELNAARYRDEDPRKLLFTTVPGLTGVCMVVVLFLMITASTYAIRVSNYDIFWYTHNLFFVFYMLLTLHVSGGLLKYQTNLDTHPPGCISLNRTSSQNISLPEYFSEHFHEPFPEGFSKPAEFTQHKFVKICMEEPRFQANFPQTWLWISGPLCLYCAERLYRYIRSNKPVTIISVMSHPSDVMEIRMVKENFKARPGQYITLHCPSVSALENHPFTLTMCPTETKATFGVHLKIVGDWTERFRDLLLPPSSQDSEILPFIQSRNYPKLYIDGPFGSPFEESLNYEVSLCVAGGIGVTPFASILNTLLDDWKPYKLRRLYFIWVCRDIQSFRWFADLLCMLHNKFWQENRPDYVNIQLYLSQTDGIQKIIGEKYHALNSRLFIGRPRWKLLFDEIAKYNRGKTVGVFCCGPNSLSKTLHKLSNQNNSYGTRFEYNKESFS

[20] = target: NADPH oxidase 5 (Homo sapiens) (UniProt Q96PH1); assay: compounds shifting NOX5 Amplex Red fluorescence – cell-based, HEK293-NOX5, NOX inhibitor project, primary screen (AID 1161); conditions: HEK293-NOX5, ionomycin, 45 min, higher = more signal
Sequence of NADPH oxidase 5 (Homo sapiens) (Q96PH1 whole entry, looked up): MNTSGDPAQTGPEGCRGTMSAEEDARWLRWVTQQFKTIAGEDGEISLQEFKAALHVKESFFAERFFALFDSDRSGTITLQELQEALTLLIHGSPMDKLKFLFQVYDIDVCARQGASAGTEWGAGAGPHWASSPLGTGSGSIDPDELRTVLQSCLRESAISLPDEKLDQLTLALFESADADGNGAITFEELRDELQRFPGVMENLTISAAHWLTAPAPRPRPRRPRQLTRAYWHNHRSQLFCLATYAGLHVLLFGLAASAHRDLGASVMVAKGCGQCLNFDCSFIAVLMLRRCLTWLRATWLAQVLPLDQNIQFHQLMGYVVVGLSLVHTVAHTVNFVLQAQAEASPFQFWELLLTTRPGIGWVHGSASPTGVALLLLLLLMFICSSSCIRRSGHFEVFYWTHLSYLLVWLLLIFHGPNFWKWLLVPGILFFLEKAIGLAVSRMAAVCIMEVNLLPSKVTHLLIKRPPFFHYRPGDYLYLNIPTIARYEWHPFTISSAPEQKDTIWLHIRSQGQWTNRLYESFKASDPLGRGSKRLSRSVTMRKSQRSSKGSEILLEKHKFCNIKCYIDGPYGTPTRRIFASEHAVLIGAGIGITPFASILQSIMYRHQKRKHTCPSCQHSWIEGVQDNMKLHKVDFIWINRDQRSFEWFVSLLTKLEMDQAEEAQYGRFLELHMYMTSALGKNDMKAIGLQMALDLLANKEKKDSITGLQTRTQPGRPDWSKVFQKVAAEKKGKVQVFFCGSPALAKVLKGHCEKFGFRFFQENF

| SMILES | composite z-score [1] | z-score [2] | z-score [3] | z-score [4] | z-score [5] | composite z-score [6] | composite z-score [7] | composite z-score (Torsin-1A (Homo sapiens) [8]) | composite z-score (Torsin-1A (Homo sapiens) [9]) | composite z-score [10] | z-score [11] | composite z-score [12] | z-score [13] | z-score [14] | z-score [15] | z-score [16] | z-score [17] | z-score [18] | z-score [19] | z-score [20] |
| --- | --- | --- | --- | --- | --- | --- | --- | --- | --- | --- | --- | --- | --- | --- | --- | --- | --- | --- | --- | --- |
| C=CCN(C(=O)C(c1cccs1)N(C(=O)/C=C\C(=O)O)C(C)(C)CO)c1ccc(OC)cc1 (stereo not given) | -0.0325 and -0.446 | -1.8 (inactive) and -0.679 (inactive) | -1.09 (inactive) | -0.488 (inactive) and -0.619 (inactive) | -1.07 (inactive) and 0.149 (inactive) | -1.19 and -0.56 | -0.061 and -0.0371 | -1.58 and -0.301 | -0.269 and 1.24 | -0.763 and -0.121 | 3.97 (inactive) and 3.23 (inactive) | -0.0722 and 0.121 | 0.292 (inactive) and 3.92 (inactive) | -0.775 (inactive) and -0.466 (inactive) | 0.029 (inactive) and -0.675 (inactive) | -1.05 (inactive) and -1.12 (inactive) | 1.97 and 1.04 | 0.0253 (inactive) and -0.0835 (inactive) | -0.464 (inactive) and -0.814 (inactive) | -0.126 and 0.853 |
| CCCNC(=O)OC[C@H]1O[C@H](CCON=C(C)CCN2CCc3nc(-c4ccccc4)c(-c4ccccc4)cc3C2)C=C[C@@H]1Oc1ccc(OC)cc1 | 0.156 | -0.81 (inactive) | -0.158 (inactive) | 2.49 (inactive) | -0.113 (inactive) | 0.114 | -0.152 | 0.479 | 0.302 | 0.449 | -1.29 (inactive) | -0.0054 | 1.77 (inactive) | 0.454 (inactive) | 0.571 (inactive) | 0.441 (inactive) | 0.0851 | -0.473 (inactive) | -2.55 (inactive) | -2.17 |
| CC(C)CON=C1C[C@@H](O)[C@@H](O)[C@@H]2[C@@H]3C(=O)N(c4cccc(Oc5ccccc5)c4)C(=O)[C@@H]3CC[C@H]12 | 0.738 | -0.158 (inactive) | 0.198 (inactive) | -0.292 (inactive) | 0.235 (inactive) | 0.804 | -0.102 | -0.243 | 0.22 | 0.697 | 0.525 (inactive) | -0.298 | -0.436 (inactive) | 0.0644 (inactive) | 0.388 (inactive) | 0.158 (inactive) | -0.157 | -0.831 (inactive) | 0.11 (inactive) | -0.144 |
| C=CCN(Cc1ccccc1)C(=O)C1N(c2c(Cl)cccc2CO)C(=O)C2C(C(=O)O)C3C=CC21O3 (stereo not given) | -0.597 and -1.05 | -0.634 (inactive) and -0.0943 (inactive) | -2.23 (inactive) and -0.0736 (inactive) | -0.619 (inactive) and -0.216 (inactive) | -1.1 (inactive) and 0.577 (inactive) | -1.38 and -2.19 | -0.182 and -0.364 | -0.986 and -1.77 | -1.2 and -1.14 | -0.796 and -0.69 | 3.44 (inactive) and 0.465 (inactive) | -0.147 | -0.97 (inactive) and 0.504 (inactive) | -0.994 (inactive) and 0.698 (inactive) | -0.847 (inactive) and 0.14 (inactive) | -1.32 (inactive) and 0.357 (inactive) | 1.33 and -0.0264 | 0.00151 (inactive) and 0.1 (inactive) | -0.574 (inactive) and -0.406 (inactive) | -0.259 and -0.994 |
| C=CCN(C(=O)C1N(CCOCCO)C(=O)C2C(C(=O)O)C3C=CC21O3)C(C)(C)C (stereo not given) | -0.908 and -0.886 | -0.773 (inactive) and -0.325 (inactive) | -0.000915 (inactive) and -1.27 (inactive) | -0.627 (inactive) and 0.0605 (inactive) | -0.581 (inactive) and 0.0532 (inactive) | -0.875 and -0.873 | -0.179 and -0.319 | -1.93 and -2.63 | -2.59 and -1.82 | -0.783 and -1.34 | -0.265 (inactive) and -0.45 (inactive) | -0.161 and -0.695 | 0.901 (inactive) and -0.5 (inactive) | 0.264 (inactive) and 0.438 (inactive) | -0.944 (inactive) and -0.84 (inactive) | -0.305 (inactive) and -0.108 (inactive) | 0.0267 and 0.353 | 0.388 (inactive) and 0.883 (inactive) | 0.292 (inactive) and -0.3 (inactive) | 1.19 and -0.295 |
